From ChEMBL document CHEMBL5724796, “Tm Shift (DSF) assay results for EUbOPEN Chemogenomics Library” (2024)
“And” between values parts separate entries of the source, which are not always exact repeats. Equal values may be shown once.

target: Cyclin-dependent kinase 2 (Homo sapiens) (UniProt P24941); details: Compound concentration 20.0 uM

Row | SMILES | ΔTm
1 | CCn1c(=O)c(C)cn(Cc2nnc(-c3ccc(F)c(OC)c3F)s2)c1=O | 0.23 °C
2 | Cc1c(F)c(N)cc(C(=O)Nc2cc(-n3cc(C(=O)NCCCN4CCOCC4)nn3)ccc2N2CCN(C)CC2)c1Cl | 0.07 °C
3 | N[C@@H](CCCCNC(=O)OCc1ccc([N+](=O)[O-])cc1)C(=O)N1CCCC1 | 0.15 °C
4 | O=C(C1CC1)N1CC[C@@H](Cc2n[nH]c(=O)n2-c2ccc(-c3ccc4occc4c3)cc2)C1 | -0.31 °C and -0.16 °C
5 | CN(CCC(Oc1ccc(-c2ccccc2)cc1)c1ccc(F)cc1)CC(=O)O (stereo not given) | 1.59 °C
6 | O=C(Oc1cccc(F)c1OC(=O)c1cccc(O)c1)c1cccc(O)c1 | 0.91 °C
7 | N=C(N)SCc1ccc(CN2C(=O)C(=O)c3cc(C(F)(F)F)ccc32)cc1 | 0.03 °C
8 | Cc1ccnc(NS(=O)(=O)c2ccc(NC(=O)Nc3ccc(S(=O)(=O)Nc4nccc(C)n4)cc3)cc2)n1 | 0.44 °C
9 | COCc1nc(C(F)(F)F)[nH]c1-c1cc(C(=O)N2CC(c3ccc(C#N)cc3)C2)c(C)cc1C | -0.08 °C
10 | Cn1nc(C(C)(C)C)cc1C(=O)NC(Cc1cccc(Cl)c1)C(=O)NCC#N (stereo not given) | 0.71 °C
11 | COc1cccc(OC)c1S(=O)(=O)Nc1noc2cc(Cn3cccn3)cc(OC)c12 | 0.06 °C
12 | CNC(=O)Cn1cc(-c2ccc3c(c2)[C@H](F)C[C@]32NC(=O)N(CC(=O)N(Cc3ccc(F)cc3)[C@@H](C)C(F)(F)F)C2=O)cn1 | 1.31 °C
13 | Cc1ccc([N+](=O)[O-])cc1S(=O)(=O)N(C)C | 0.09 °C
14 | Nc1ccc(-c2cccs2)cc1NC(=O)c1ccc(NC=O)cc1 | 1.18 °C
15 | CCCN(CCC)c1ccc(C=O)cc1Br | -0.15 °C
